Laboratory results published in PubChem BioAssay (Tox21).
Inconclusive results are not listed. Active and inactive are the calls of the source. Unless noted, calls follow the shape of the dose curve; as a rule, active = well fitted curve in the direction sought with a large enough effect in the repeat runs; inconclusive = weak or mixed curves; inactive = no such curve, though single readings can be large; an effect the other way counts as inactive or inconclusive.

Assays:
[1] = qHTS assay to identify small molecule agonists of the estrogen receptor alpha (ER-alpha) signaling pathway in the presence of an antagonist - cell viability counter screen (AID 1259386);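 also: series mostly up to about 92 µM; cells exposed to compounds for 22 h at 37 °C before the viability read; % is scaled to controls: 0 for no effect and ±100 for the full control effect; nearly all actives have a fitted effect of over 30% in size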
Procedure, shortened: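 Read-out: CellTiter-Fluor fluorescence after 1hr reagent incubation, measured in the same wells as the luciferase readout. VM7Luc4E2 cells were exposed to 15 compound concentrations with 10.0nM ICI-182,780 for 22hr at 37C.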

[2] = target: Progesterone receptor (Homo sapiens) (UniProt P06401); assay: qHTS assay to identify small molecule agonists of the progesterone receptor (PR) signaling pathway (AID 1346784; calls by dose curve; also: % is scaled to controls: 0 for no effect and ±100 for the full control effect; nearly all actives have a fitted effect of over 30% in size)
Procedure, shortened: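 Agonist qHTS: compounds pinned onto 3,000 PR-UAS-bla HEK 293T cells per well in charcoal-stripped serum medium, 16hr at 37C, then beta-lactamase activity measured by LiveBLAzer FRET fluorescence after 2 hours at room temperature.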

[3] = target: Progesterone receptor (Homo sapiens) (UniProt P06401); assay: qHTS assay to identify small molecule antagonists of the progesterone receptor (PR) signaling pathway (AID 1346795; active = well fitted inhibition curve with a large enough effect in the signal ratio in the repeat runs, not every such curve was filed as active; the % refers to the signal ratio; also: potency is read from the fitted curve at half-maximal effect)
Procedure, shortened: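 Antagonist mode with agonist R5020 at 1 nM final and 16 hr incubation at 37C. Reporter was beta-lactamase driven by UAS in HEK293T (PR-UAS-bla), 2% charcoal-stripped serum; signal from LiveBLAzer FRET substrate, 2 hr at room temperature.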

[4] = qHTS assay to identify small molecule antagonists of the TGF-beta/Smad signaling pathway - cell viability counter screen (AID 1346824); also: % is scaled to controls: 0 for no effect and ±100 for the full control effect; nearly all actives have a fitted effect of over 50% in size
Procedure, shortened: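 SBE-bla HEK 293T cells were plated overnight at 37 C, then given compounds in DMSO plus TGF-beta1 (added as 0.25 ng/mL solution) for 5 hr. After the bla read, CellTiter-Glo was added to the same wells and luminescence read after 30 min at room temperature.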

[5] = qHTS assay to identify small molecule agonists of the TGF-beta/Smad signaling pathway - cell viability counter screen (AID 1346829); also: top concentration of the series differs between compounds; % is scaled to controls: 0 for no effect and ±100 for the full control effect; nearly all actives have a fitted effect of over 45% in size
Procedure, shortened: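 SBE-bla HEK 293T cells plated overnight, compound exposure 5 hr at 37 C. Viability read in the same wells by CellTiter-Glo luminescence after 30 min at room temperature, following the beta-lactamase read.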

[6] = qHTS assay to identify small molecule agonists of the TGF-beta/Smad signaling pathway (AID 1346859; active = well fitted activation curve with a large enough effect in the signal ratio in the repeat runs, not every such curve was filed as active; the % refers to the signal ratio; also: series mostly up to about 77 µM; % is scaled to controls: 0 for no effect and ±100 for the full control effect)
Procedure, shortened: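 Fluorescence (ex 405 nm; em 460 and 530 nm) was read 2 h after LiveBLAzer FRET substrate at RT. The preceding compound treatment of overnight-plated SBE-bla HEK293T cells lasted 5 h at 37 C.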

[7] = target: Thyrotropin-releasing hormone receptor (Homo sapiens) (UniProt P34981); assay: qHTS assay to identify small molecule antagonists of the thyrotropin-releasing hormone receptor (TRHR) signaling pathway (AID 1346877; active = well fitted inhibition curve with a large enough effect in the repeat runs, not every such curve was filed as active; also: series mostly up to about 51 µM; % is scaled to controls: 0 for no effect and ±100 for the full control effect)
Procedure, shortened: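 HEK293/TRHR cells, 18 h, 37 °C; Ca2+ dye 2 h; cpd 5 min RT; TRH 1 nM final; fluorescence read 3 min, 1 s intervals; 15 concs, triplicate.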

[8] = target: Thyrotropin-releasing hormone receptor (Homo sapiens) (UniProt P34981); assay: qHTS assay to identify small molecule agonists of the thyrotropin-releasing hormone receptor (TRHR) signaling pathway (AID 1346891; calls by dose curve; also: series mostly up to about 58 µM; % is scaled to controls: 0 for no effect and ±100 for the full control effect)
Procedure, shortened: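 Agonist-mode intracellular calcium readout: kinetic fluorescence over 3 min at 1 s intervals after compound addition to TRHR-HEK293 cells (18 h seeded, 2 h dye-loaded at 37 C). Fifteen concentrations, triplicates.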

[9] = Human pregnane X receptor (PXR) small molecule agonists, qHTS cell viability counter screen (AID 1346977); also: % is scaled to controls: 0 for no effect and ±100 for the full control effect; nearly all actives have a fitted effect of over 50% in size
Procedure, shortened: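 Same-well viability read: CellTiter-Fluor added after 23 hr compound exposure, fluorescence measured 1 hr later. Cells were PXR-Luc HepG2 seeded at 2,000/well in 5% charcoal-stripped FBS medium, rested 5 hr before dosing at 37 C.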

[10] = Caspase-3/7 induction in HepG2 cells by small molecules, qHTS assay (AID 1346978); also: % is scaled to controls: 0 for no effect and ±100 for the full control effect; nearly all actives have a fitted effect of over 15% in size
Procedure, shortened: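 Wild-type HepG2 cells (2,000/well) were settled 5 h at 37 C, 5% CO2, then exposed to compounds in DMSO for 17 h. Caspase-3/7 activity was read by luminescence 30 min after adding Caspase-Glo 3/7 reagent at room temperature.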

[11] = Caspase-3/7 induction in CHO-K1 cells by small molecules, qHTS cell viability counter screen (AID 1346979); also: % is scaled to controls: 0 for no effect and ±100 for the full control effect; nearly all actives have a fitted effect of over 35% in size
Procedure, shortened: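 Cytotoxicity counter screen: CellTiter-Fluor added to compound-treated wild-type CHO-K1 cells at 16 h (37C, 5% CO2), fluorescence measured 1 h later; same wells as caspase-3/7 measurement.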

[12] = Caspase-3/7 induction in CHO-K1 cells by small molecules, qHTS assay (AID 1346980); also: % is scaled to controls: 0 for no effect and ±100 for the full control effect; nearly all actives have a fitted effect of over 15% in size
Procedure, shortened: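 Wild-type cells were seeded at 1,500 per well and settled 5 hr at 37 C, 5% CO2, then exposed to DMSO-dissolved compounds for 17 hr. Caspase-Glo 3/7 reagent was added, and luminescence was read after 30min at room temperature.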

[13] = target: Nuclear receptor subfamily 1 group I member 2 (Homo sapiens) (UniProt O75469); assay: Human pregnane X receptor (PXR) small molecule agonists, qHTS assay (AID 1346982); also: nearly all actives have a fitted effect of over 35% in size; also: potency is read from the fitted curve at half-maximal effect
Procedure, shortened: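 HepG2 PXR-Luc reporter line, 5% charcoal-stripped FBS; 5 hr pre-incubation, compound (DMSO) 24 hr at 37 C/5% CO2; ONE-Glo 30 min RT; luminescence read-out.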

[14] = target: Cytochrome P450 2D6 (Homo sapiens) (UniProt P10635); assay: Cytochrome P450 Family 2 Subfamily D Member 6 (CYP2D6) small molecule antagonists: luciferase reporter qHTS assay (AID 1671196); also: nearly all actives have a fitted effect of over 50% in size; also: potency is read from the fitted curve at half-maximal effect; as to activity change, negative = inhibition: series mostly up to about 120 µM; % is scaled to controls: 0 for no effect and ±100 for the full control effect
Procedure, shortened: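 Luminogenic proluciferin substrate, CYP2D6 enzyme; 10 min RT preincubation with compound, NADPH regeneration system added, 1 h RT. Stop/detection reagent, 20 min RT, luminescence read (RLU). Signal proportional to CYP activity.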

[15] = qHTS assay to identify small molecule agonists of the progesterone receptor (PR) signaling pathway - cell viability counter screen (AID 1346799; calls by dose curve; also: % is scaled to controls: 0 for no effect and ±100 for the full control effect; nearly all actives have a fitted effect of over 45% in size)
Procedure, shortened: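 Cytotoxicity measured by CellTiter-Glo luminescence (30 min, RT) in the same wells as the PR beta-lactamase agonist read. Those HEK293T cells had 16 h compound treatment at 37 C in 2% charcoal-stripped FBS medium.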

[16] = Caspase-3/7 induction in HepG2 cells by small molecules, qHTS cell viability counter screen (AID 1346981); also: series mostly up to about 92 µM; % is scaled to controls: 0 for no effect and ±100 for the full control effect; nearly all actives have a fitted effect of over 30% in size
Procedure, shortened: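 Fluorescence read-out of live-cell protease activity (CellTiter-Fluor) after 1 hr with reagent. This was measured in the same wells as the caspase-3/7 luminescence, on HepG2 cells exposed to DMSO-dissolved compounds for 16 hr at 37 C.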

[17] = qHTS assay to identify small molecule antagonists of the progesterone receptor (PR) signaling pathway - cell viability counter screen (AID 1346798); also: series mostly up to about 92 µM; % is scaled to controls: 0 for no effect and ±100 for the full control effect; nearly all actives have a fitted effect of over 50% in size
Procedure, shortened: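 Cytotoxicity read as CellTiter-Glo luminescence (30 min, room temperature) in the same wells as the beta-lactamase readout. HEK293T PR-UAS-bla cells in charcoal-stripped 2% FBS received compound and R5020, then 16 h at 37C, 5% CO2.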

[18] = target: Nuclear receptor subfamily 1 group I member 2 (Rattus norvegicus) (UniProt Q9R1A7); assay: Rat pregnane X receptor (rPXR) activation by small molecules, qHTS assay (AID 1346983); details: rPXR luciferase reporter cells, One-Glo luminescence, 24 h; max activation: stronger effect = higher value; also: potency is read from the fitted curve at half-maximal effect; nearly all actives have a fitted effect of over 20% in size
Procedure, shortened: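 Cell-based rPXR luciferase reporter assay, 2,000 cells per well, rested 5hr at 37 C before compound addition in DMSO, then 24 hr at 37 C. One-Glo reagent was added and luminescence read after 30 min at room temperature.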

Sequence of Cytochrome P450 2D6 (Homo sapiens) (P10635 whole entry, looked up): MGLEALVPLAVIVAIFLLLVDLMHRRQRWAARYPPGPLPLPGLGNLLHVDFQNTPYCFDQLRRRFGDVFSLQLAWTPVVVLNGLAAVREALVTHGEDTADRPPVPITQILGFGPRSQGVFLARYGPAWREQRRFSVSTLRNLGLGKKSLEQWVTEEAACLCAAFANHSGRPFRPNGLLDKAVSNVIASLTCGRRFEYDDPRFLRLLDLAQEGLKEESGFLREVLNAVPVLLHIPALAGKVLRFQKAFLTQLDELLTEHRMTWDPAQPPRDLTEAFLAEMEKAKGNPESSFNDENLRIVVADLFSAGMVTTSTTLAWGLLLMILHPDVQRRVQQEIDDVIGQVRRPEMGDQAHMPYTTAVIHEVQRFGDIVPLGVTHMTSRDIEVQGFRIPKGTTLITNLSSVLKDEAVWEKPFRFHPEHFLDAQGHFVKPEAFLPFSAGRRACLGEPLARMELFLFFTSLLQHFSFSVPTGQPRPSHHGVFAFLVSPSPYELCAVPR
Sequence of Nuclear receptor subfamily 1 group I member 2 (Homo sapiens) (O75469 whole entry, looked up): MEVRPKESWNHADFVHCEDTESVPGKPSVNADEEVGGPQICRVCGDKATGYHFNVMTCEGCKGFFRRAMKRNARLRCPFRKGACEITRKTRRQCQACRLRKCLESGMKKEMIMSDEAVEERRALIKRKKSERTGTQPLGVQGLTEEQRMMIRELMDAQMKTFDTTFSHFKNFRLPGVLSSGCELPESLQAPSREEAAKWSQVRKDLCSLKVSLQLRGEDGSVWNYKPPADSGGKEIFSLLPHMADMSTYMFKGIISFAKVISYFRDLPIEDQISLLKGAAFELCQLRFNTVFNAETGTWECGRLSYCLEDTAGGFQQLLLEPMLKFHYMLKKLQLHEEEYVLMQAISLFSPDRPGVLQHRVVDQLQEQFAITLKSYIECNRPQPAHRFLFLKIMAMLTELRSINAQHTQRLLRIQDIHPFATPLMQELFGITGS
Sequence of Progesterone receptor (Homo sapiens) (P06401 whole entry, looked up): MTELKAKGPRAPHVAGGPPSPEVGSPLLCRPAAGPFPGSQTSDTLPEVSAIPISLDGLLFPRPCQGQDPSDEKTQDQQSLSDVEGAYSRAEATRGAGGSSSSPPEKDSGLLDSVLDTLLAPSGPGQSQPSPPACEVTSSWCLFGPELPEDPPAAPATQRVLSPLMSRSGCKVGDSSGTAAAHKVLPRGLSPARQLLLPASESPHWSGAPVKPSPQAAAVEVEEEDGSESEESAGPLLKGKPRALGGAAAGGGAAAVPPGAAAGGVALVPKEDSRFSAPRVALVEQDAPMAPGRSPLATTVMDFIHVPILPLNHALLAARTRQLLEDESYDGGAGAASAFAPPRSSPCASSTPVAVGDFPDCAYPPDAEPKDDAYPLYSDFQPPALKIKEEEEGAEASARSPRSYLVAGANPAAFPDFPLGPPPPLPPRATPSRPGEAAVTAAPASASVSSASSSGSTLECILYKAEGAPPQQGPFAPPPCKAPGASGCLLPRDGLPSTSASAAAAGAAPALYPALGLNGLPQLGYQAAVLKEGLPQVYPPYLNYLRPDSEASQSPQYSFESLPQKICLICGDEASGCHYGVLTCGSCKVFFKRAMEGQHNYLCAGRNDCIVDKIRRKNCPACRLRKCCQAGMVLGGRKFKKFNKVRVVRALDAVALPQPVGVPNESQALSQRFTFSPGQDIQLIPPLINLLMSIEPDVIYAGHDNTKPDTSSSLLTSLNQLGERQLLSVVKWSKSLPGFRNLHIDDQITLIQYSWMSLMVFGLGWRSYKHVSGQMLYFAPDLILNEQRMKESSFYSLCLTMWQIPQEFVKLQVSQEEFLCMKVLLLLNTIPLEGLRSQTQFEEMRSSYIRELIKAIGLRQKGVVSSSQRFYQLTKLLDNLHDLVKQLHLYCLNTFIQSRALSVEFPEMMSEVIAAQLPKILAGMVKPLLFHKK
Sequence of Thyrotropin-releasing hormone receptor (Homo sapiens) (P34981 whole entry, looked up): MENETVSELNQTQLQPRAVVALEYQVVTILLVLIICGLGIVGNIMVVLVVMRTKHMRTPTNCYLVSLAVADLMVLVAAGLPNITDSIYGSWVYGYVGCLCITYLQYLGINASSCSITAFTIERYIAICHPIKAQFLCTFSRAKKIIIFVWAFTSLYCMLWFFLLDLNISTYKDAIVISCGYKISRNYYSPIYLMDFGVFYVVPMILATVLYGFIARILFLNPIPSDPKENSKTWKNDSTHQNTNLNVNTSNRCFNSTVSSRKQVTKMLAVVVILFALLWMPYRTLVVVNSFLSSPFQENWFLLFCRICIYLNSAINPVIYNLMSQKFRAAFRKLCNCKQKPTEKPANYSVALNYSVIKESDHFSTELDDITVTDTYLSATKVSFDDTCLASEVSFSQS
Sequence of Nuclear receptor subfamily 1 group I member 2 (Rattus norvegicus) (Q9R1A7 whole entry, looked up): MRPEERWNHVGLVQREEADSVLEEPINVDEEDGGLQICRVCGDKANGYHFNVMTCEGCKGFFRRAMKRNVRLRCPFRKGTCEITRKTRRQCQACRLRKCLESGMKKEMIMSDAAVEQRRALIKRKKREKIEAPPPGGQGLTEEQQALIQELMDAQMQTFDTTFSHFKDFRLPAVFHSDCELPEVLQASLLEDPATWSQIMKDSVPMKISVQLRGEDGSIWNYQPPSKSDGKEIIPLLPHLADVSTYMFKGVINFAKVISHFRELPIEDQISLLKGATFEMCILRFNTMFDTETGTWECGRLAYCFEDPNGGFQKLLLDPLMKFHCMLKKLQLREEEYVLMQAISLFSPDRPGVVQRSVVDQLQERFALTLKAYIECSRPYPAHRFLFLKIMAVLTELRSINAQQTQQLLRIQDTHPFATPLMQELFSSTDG

O=C(Nc1ccc2c(c1)Cc1ccccc1-2)C(F)(F)F
active: Potency [3] 4.33 µM | Potency [13] 34.4 µM
inactive: Potency [1] | Potency [2] | outcome [4] | outcome [5] | outcome [6] | outcome [7] | outcome [8] | Potency [9] | Potency [10] | Potency [11] | Potency [12] | Potency [14]

CC(=O)CC/C=C(\C)CC/C=C(\C)CC/C=C(\C)CCC=C(C)C
inactive: Potency [2] | Potency [3] | Potency [15] | outcome [4] | outcome [5] | outcome [6] | Potency [9] | Potency [10] | Potency [11] | Potency [12] | Potency [16]
active: Potency [13] 23.7 µM

c1ccc(-c2ccc(-c3ccccc3)cc2)cc1
inactive: activity change, negative = cytotoxicity [1] 0.383% [at 19 µM] | activity change, negative = cytotoxicity [17] 3.71% [at 18.9 µM] | activity change, negative = cytotoxicity [15] 0% [at 19 µM] | viability change, negative = cytotoxic [4] -15.2% [at 15.8 µM] | activity change, negative = cytotoxicity [5] -3.25% [at 15.8 µM] | activation [6] 0.211% [at 15.8 µM] | activity, negative = inhibition [7] -0.349% [at 10.5 µM] | activation [8] 0.249% [at 11.8 µM] | activity change, negative = cytotoxicity [9] 0.816% [at 19 µM] | caspase activation [10] -3.46% [at 19 µM] | activity change, negative = cytotoxicity [11] 11.6% [at 19 µM] | caspase-3/7 activation [12] -1.92% [at 19 µM] | activity change, negative = cytotoxicity [16] 6.27% [at 19 µM] | activity change, negative = inhibition [14] -3.95% [at 23.6 µM]
active: Potency [13] 1.77 µM

CCC(CC)C(=O)O
inactive: Potency [1] | Potency [2] | Potency [3] | Potency [15] | outcome [4] | outcome [5] | outcome [6] | outcome [7] | outcome [8] | Potency [9] | Potency [10] | Potency [11] | Potency [12] | Potency [16] | Potency [13] | Potency [14]

COc1ccc(/C=C/c2cc(OC)cc(=O)o2)cc1
inactive: Potency [1] | Potency [2] | Potency [3] | outcome [4] | outcome [5] | outcome [6] | outcome [7] | outcome [8] | Potency [9] | Potency [10] | Potency [11] | Potency [12] | Potency [16]

CCCCCCCCS
inactive: Potency [2] | Potency [3] | Potency [15] | outcome [4] | outcome [5] | outcome [6] | Potency [9] | Potency [10] | Potency [11] | Potency [12] | Potency [16] | Potency [13] | Potency [14]

CCCc1ccc(OC)cc1
inactive: Potency [1] | Potency [2] | Potency [15] | outcome [4] | outcome [5] | outcome [6] | outcome [7] | outcome [8] | Potency [9] | Potency [10] | Potency [11] | Potency [12] | Potency [16] | Potency [13] | Potency [14]

CCCc1nc(C)c2c(=O)[nH]c(-c3cc(S(=O)(=O)N4CCN(CC)CC4)ccc3OCC)nn12
inactive: Potency [1] | Potency [2] | Potency [3] | Potency [17] | outcome [5] | outcome [6] | Potency [10] | Potency [11] | Potency [12] | Potency [16]
active: Potency [18] 3.55 µM

CCOc1ccc(NC(C)=O)cc1N
inactive: Potency [1] | Potency [2] | Potency [15] | outcome [4] | outcome [5] | outcome [6] | Potency [9] | Potency [10] | Potency [11] | Potency [12]

Nc1nc(Cl)nc2c1ncn2[C@H]1C[C@H](O)[C@@H](CO)O1
inactive: Potency [1] | Potency [2] | Potency [3] | Potency [15] | outcome [5] | outcome [6] | outcome [7] | outcome [8] | Potency [9] | Potency [10] | Potency [11] | Potency [12] | Potency [16] | Potency [14]
active: Potency [13] 1.71 µM

O=C(O)c1cccnc1Nc1cccc(C(F)(F)F)c1
inactive: Potency [1] | Potency [2] | outcome [4] | outcome [5] | outcome [6] | outcome [7] | outcome [8] | Potency [9] | Potency [10] | Potency [11] | Potency [12] | Potency [16] | Potency [14]
active: Potency [13] 13.3 µM

C(/C=C/C=C/Nc1ccccc1)=Nc1ccccc1
active: Potency [14] 71 µM
inactive: Potency [2] | Potency [3] | Potency [17] | outcome [4] | outcome [5] | outcome [6] | outcome [7] | outcome [8] | Potency [9] | Potency [10] | Potency [11] | Potency [12] | Potency [16]
